From PubChem
HCT116 bCat-KO = primary screen for growth suppressors in beta-catenin knockout HCT116 cells (colon tumor, human); HCT116 beta-catenin knockout viability, CellTiter-Glo, 60 h; hits give low values; viability, % at 10 µM; 140,000 compounds, 1.5% hits; AID 818, 2007;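 active = viability at or under a set limit, the compound median less 4 SD, cut at about 6% in these data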;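 note: 0% = Hyamine 1622 control at 20 µM and 100% = untreated cell control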
L major viab = Leishmania major promastigote growth inhibition, primary screen. Leishmania major promastigotes, resazurin fluorescence viability. AID 1063, 2008. inhibition, % at 10 µM. 200,000 compounds, 9% hits; in the data active = inhibition above about 50%;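 note: promastigotes grown with compound for 44 hours at 28 °C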
Ins promoter up = insulin promoter activators in MIN6 cells, imaging, high-content screening, mouse beta cells; MIN6 insulin promoter-GFP reporter; hits give high values; z-score at 5 µM; 190,000 compounds, 0.3% hits; AID 1625, 2009;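 active = z-score above 3 at 5 µM with at least 500 cells counted in the well; inconclusive = wells under 500 cells, flagged as cytotoxic or low count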
HCT116 PTEN-null = growth suppression of PTEN-null HCT116, primary screen, cell-based, CellTiter-Glo. 140,000 compounds, 1.2% hits. viability, % at 10 µM. HCT116 PTEN-null viability, 60 h; hits give low values;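 active = viability at or below a set limit, 4 SD under the median of all tested compounds, cut at about 3.7% in these data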;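 note: PTEN knockout HCT116 line with beta catenin targeted HCT116 as companion control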
Autophagy mod = autophagy modulators in MEF cells, primary screen, imaging, high-content, MEF GFP-LC3. MEF GFP-LC3 puncta imaging; test concentration mostly 10 µM. calls only at 10 µM (by protocol). 190,000 compounds, 0.98% hits. AID 463193, 2010;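 active = percentage of spot-positive cells more than 3 SD above its plate mean, without a fluorescence outlier flag or 80% toxicity; inconclusive = no clear call, values can overlap the other calls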;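 note: spot-positive cell cutoff set from DMSO-treated cells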
Insulin prom inh = inhibitors of insulin promoter-driven GFP, primary screen, imaging, TRM-6 cells (human fetal islet line), eGFP reporter, cell count. reporter expression induced with tamoxifen. inhibition, % at 2 µM. 130,000 compounds, 0.9% hits;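 active = inhibition above the mean plus 3 SD, with well images judged a real hit on visual review, cut at about 60% in these data, passing the limit was not always enough; inconclusive = inhibition over the cutoff but images rejected on review; inactive = inhibition not above the cutoff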
The depositor's hits bear a star; i = inactive; ? = inconclusive; . = no result given; + = active, no number. Rows were chosen to be rich in hits. Some 9.6% of all compounds tested hit in one or more screens of this group.

SMILES	HCT116 bCat-KO	L major viab	Ins promoter up	HCT116 PTEN-null	Autophagy mod	Insulin prom inh
COc1ccc(NC(=O)Cn2c(=O)c(C)nc3ccccc32)cc1Cl	.	.	0.34	.	.	.
CCc1nccn1S(=O)(=O)c1ccc(Br)cc1Br	106	89*	.	95	i	.
CCC(C)c1ccc(NC(=O)c2cnn3c(C(F)F)cc(C)nc23)cc1 (configuration not stated)	.	2	-0.72	.	i	12
Cc1cc(NCCCn2ccnc2)n2ncc(-c3ccc(Cl)cc3)c2n1	8	100*	.	5	i	50
COC(=O)c1oc2ccc(Br)cc2c1NC(=O)CN1CCN(C)CC1	.	100*	.	.	i	-39
Cc1ccc(CN2CCN(Cc3nc(C(C)C)cs3)CC2CCO)cc1 (configuration not stated)	.	74*	1.6	.	i	.
CS(=O)(=O)c1ccc(Cl)c(NC(=O)C2CC(=O)N(Cc3ccccc3)C2)c1 (configuration not stated)	92	-5	-0.15	89	i	45
Cc1ccc(NC(=O)CCN2CCN(C/C=C/c3ccccc3)CC2)cc1C	51	87*	-0.64	60	i	-35
COc1ccccc1NS(=O)(=O)c1cccc(NC(=O)NCCCl)c1	.	.	0.3	.	.	.
Nc1c(-c2ccccc2)c(CSc2nc3ccccc3[nH]2)nn1-c1cccc(Cl)c1	16	98*	-0.9	11	i	-55
COCC(C)NC(=O)c1ccc(N(C)C)cc1 (configuration not stated)	90	-8	-0.18	86	i	-12
COc1ccccc1CN(C)CC(=O)Nc1ccc(Cl)cc1F	.	15	-0.34	.	i	.
S=C(Nc1ccc(Cl)cc1)NC1CCN(Cc2ccccc2)CC1	23	99*	-0.52	41	i	-6
O=[N+]([O-])c1nn(-c2ccc3c(c2)OCCO3)n(O)c1=NC1CCCCCC1	79	87*	0.29	72	i	37
CNC(=O)CC12CC3CC(CC(C3)C1)C2	107	-2	0.64	114	i	-3
COC(=O)[C@@]1(Cc2ccc(F)cc2)[C@H]2c3cc(C(=O)N4CCCC4)n(CCO)c3C[C@H]2CN1C(=O)c1ccccc1	88	11	0.95	88	i	5
COCC(=O)Nc1ccc(S(=O)(=O)NCCc2ccccc2)cc1	86	-4	0.15	92	i	100*
CCOCCCNC(=S)NC1CC2CCC(C1)N2Cc1ccccc1 (configuration not stated)	.	88*	.	.	i	.
COc1cc(/C=C(\C#N)c2nc3ccccc3[nH]2)c([N+](=O)[O-])cc1OCc1ccccc1	64	90*	-0.35	54	i	-3
CC1CCCN(S(=O)(=O)c2ccc(S(=O)(=O)N3CCCN(Cc4ccccc4)C3)cc2)C1 (configuration not stated)	.	.	-0.29	.	.	.
CCOC(=O)N1CCN(CC(O)COc2ccc(OC)cc2C(C)(C)C)CC1 (configuration not stated)	102	59*	-0.23	93	i	33
O=C1NC(=O)C2(CCC(C(=O)O)C2)N1 (configuration not stated)	90	-5	.	95	i	13
O=[N+]([O-])c1cc(CN2CCN(c3cccc(C(F)(F)F)c3)CC2)c2cccnc2c1O	.	99*	-1.2	.	i	i
CSc1ncc(Cl)c(C(=O)NCc2ccc3c(c2)OCO3)n1	107	-1	0.88	100	i	50
CCc1ccc2[nH]c3nc(C)cc(C)c3c(=O)c2c1	85	26	-0.35	85	i	81*
SMILES	HCT116 bCat-KO	L major viab	Ins promoter up	HCT116 PTEN-null	Autophagy mod	Insulin prom inh
O=C(CCNc1cccc(F)c1)c1cccc([N+](=O)[O-])c1	.	80*	-0.32	.	i	0
CCSc1ccccc1C(=O)Nc1ccc([N+](=O)[O-])cc1OC	.	1	-0.13	.	i	.
Oc1ccccc1/C=N/Nc1cc(N2CCCC2)nc(N2CCCC2)n1	24	96*	-0.58	21	i	.
NS(=O)(=O)c1ccc(NC(=O)/C=C/c2cccs2)cc1	.	.	-0.01	.	.	.
O=C(O)c1ccc(NS(=O)(=O)c2cc(C(=O)O)ccc2Br)cc1	95	99*	-0.1	99	i	0
COc1cc(C(=S)N2CCCCC2)ccc1OCC(=O)Nc1ccccc1Cl	.	66*	-0.61	.	i	-47
COC(=O)c1ccc(Cl)c(NC(=O)NC2CCCCC2)c1	95	33	-1.1	99	i	0
CNC(=O)C(=O)N/N=C/c1ccc(Br)cc1	.	-2	-0.04	.	i	71*
O=C(N/N=C/c1sc(N2CCOCC2)nc1-c1ccccc1)c1ccccc1Cl	.	2	1.1	.	i	12
COc1ccc(C(=O)/C=C/c2ccc(OC)c(Cn3nnc4ccccc43)c2)cc1	6.0*	85*	2.2	5	i	8
O=C(NCCCN1CCOCC1)c1ccc(Br)cc1Br	.	81*	-0.13	.	i	11
c1ccc(C(c2nnnn2C2CCCC2)N2CCN(c3ccccc3)CC2)cc1 (configuration not stated)	84	14	.	81	i	48
CCN(CC)S(=O)(=O)c1ccc(C(=O)Nc2cccc(C)c2)cc1	101	11	-0.13	94	i	24
O=C(CSC1=NC(=O)C(c2ccccc2)C(=O)N1)Nc1cccc(Cl)c1 (configuration not stated)	109	-14	-0.53	98	i	0
COC1=CCC2([N+](=O)[O-])CN(CCO)CC1([N+](=O)[O-])C2 (configuration not stated)	90	-5	3*	96	i	-23
O=C(O)c1ccc(COc2ccc(Cl)cc2)o1	86	-4	0.09	101	i	-8
CCc1cccc(CC)c1N1C(=O)c2cc(N3CCOCC3)c([N+](=O)[O-])cc2C1=O	95	84*	0.65	82	i	-23
O=C(C1CCN(S(=O)(=O)c2cccc3cccnc23)CC1)N1CCN(c2ccc(Cl)cc2)CC1	12	52*	-0.29	16	.	.
Cc1ccc(C(=O)NN2CC(O)=C(c3nc(-c4cccc([N+](=O)[O-])c4)cs3)C2=N)cc1	.	6	-0.31	.	i	.
CN(c1ccccc1)C1CCCCC1NS(=O)(=O)c1ccc(Cl)cc1 (configuration not stated)	39	35	-0.32	35	i	27
CCOc1ccccc1C(=O)N/N=C/c1cccc2cccnc12	32	25	-0.12	35	i	-10
CCOC(=O)c1cc2c(=O)n3ccccc3nc2n(CCOC)c1=NC(=O)c1c(-c2c(F)cccc2Cl)noc1C	.	67*	-0.55	.	i	-67
COc1ccc(S(=O)(=O)NNC(=O)c2cc3c4ccccc4n(C)c3s2)cc1	91	-11	-0.28	89	i	.
O=S(=O)(c1ccc(-c2csc(=Nc3ccccc3)n2CCCN2CCOCC2)cc1)N1CCOCC1	64	94*	0.57	60	i	8
COc1ccccc1C(=O)Oc1ccc(C(C)C)cc1	91	-9	1.4	89	i	13
CCc1nnc(NC(=O)C2Cc3ccccc3CN2S(=O)(=O)c2cccs2)s1 (configuration not stated)	60	53*	-0.39	72	i	-14
COc1ccc(S(=O)(=O)c2ccc(OCC3CO3)cc2)cc1 (configuration not stated)	.	-9	-0.35	.	i	.
